Source: article PMC12280212

Assays:
Assay in all cases: cross-linking mass spectrometry
Actin, cytoplasmic 1 = Actin, cytoplasmic 1 (UniProt P60709)
[1] = target: Elongation factor 1-alpha 2 (UniProt Q05639)
Histone H2B type 1-N = Histone H2B type 1-N (UniProt Q99877)
[2] = target: T1, LIM and SH3 domain protein 1 (UniProt Q14847)
T1 sequence: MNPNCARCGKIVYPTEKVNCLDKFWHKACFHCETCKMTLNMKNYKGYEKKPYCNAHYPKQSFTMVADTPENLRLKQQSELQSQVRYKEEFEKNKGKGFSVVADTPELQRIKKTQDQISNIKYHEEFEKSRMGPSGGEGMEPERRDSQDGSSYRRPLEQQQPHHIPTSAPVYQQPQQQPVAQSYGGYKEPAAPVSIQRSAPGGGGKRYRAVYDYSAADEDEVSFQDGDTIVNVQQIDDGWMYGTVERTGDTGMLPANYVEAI

[3] = target: Ubiquitin-ribosomal protein eS31 fusion protein (UniProt P62979)
[4] = target: Large ribosomal subunit protein eL31 (UniProt P62899)
[5] = target: Large ribosomal subunit protein uL4 (UniProt P36578)
Vimentin = Vimentin (UniProt P08670)

Sequence of Peptidyl-prolyl cis-trans isomerase A, P62937 (P62937 whole entry): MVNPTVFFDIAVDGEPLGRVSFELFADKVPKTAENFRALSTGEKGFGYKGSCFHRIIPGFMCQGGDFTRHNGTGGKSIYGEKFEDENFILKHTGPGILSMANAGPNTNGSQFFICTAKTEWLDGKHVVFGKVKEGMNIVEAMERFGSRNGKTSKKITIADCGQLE

Elongation factor 2, P13639
listed as a hit (Actin, cytoplasmic 1): yes

Actin, cytoplasmic 1, P60709
listed as a hit [1]: yes
listed as a hit (Histone H2B type 1-N): yes
listed as a hit [2]: yes
listed as a hit [3]: yes

Peptidyl-prolyl cis-trans isomerase A, P62937
listed as a hit (Histone H2B type 1-N): yes

Large ribosomal subunit protein uL29, P42766
listed as a hit [4]: yes

Large ribosomal subunit protein uL6, P32969
listed as a hit [5]: yes

Protein S100-A6, P06703
listed as a hit (Vimentin): yes
